Laboratory results as given in PubChem BioAssay (NCATS).
Values without a mark were called inactive. Inconclusive results are not listed. The source made the active and inactive calls. Unless noted, the call rests on the fitted dose curve; in most records, active means well fitted curve in either direction with a large enough effect (not every such curve was filed as active); inconclusive means small, poorly fitted or top-dose-only effect, or another doubt; inactive means flat fitted curve, though single readings scatter.

Legend:
[1] = AP1 Signaling Pathway (AID 357); conditions: ME-180 AP-1-bla reporter, EGF-induced, beta-lactamase ratio, 5 h; at 17.2 µM (top of the series) unless noted;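 further: ME-180 reporter cells stimulated with EGF at its EC50 level; on the % scale 0 is the no-effect control and ±100 the full control effect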
Procedure, shortened: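 A ratiometric CCF4 readout (405 nm excitation; 460 and 530 nm emission) quantified AP-1-driven beta-lactamase in ME-180 cells after 5 h with compound and EC50 EGF; AC50 values were derived for activators and inhibitors.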

[2] = NFAT Signaling Pathway (AID 444); conditions: Jurkat NFAT-bla M1, carbachol, beta-lactamase ratio, 5 h; at 17.2 µM (top of the series) unless noted;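 further: carbachol stimulus at about its EC50 of 1 µM final; on the % scale 0 is the no-effect control and ±100 the full control effect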
Procedure, shortened: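 Read-out: CCF4 FRET ratio (460 nm/530 nm) after 1 h RT dye loading, used for %activity and AC50 from titration series. Cells: Jurkat NFAT-β-lactamase/M1 line, treated with compound plus 1 uM carbachol for 5 h, 37 °C.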

[3] = Stat Signaling Pathway (AID 446); conditions: ME-180 SIE beta-lactamase reporter, IL-6 stimulated, 5 h; at 17.2 µM (top of the series) unless noted;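 further: ME-180 cervical cancer cells given 40 pM IL-6 alongside compound; SIE-controlled beta-lactamase reporter measured as 460/530 nm FRET emission ratio; on the % scale 0 is the no-effect control and ±100 the full control effect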
Procedure, shortened: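 Emission at 460 and 530 nm (excitation 405 nm) reports SIE-controlled beta-lactamase in ME-180 cells. Cells received compound with 40 pM IL-6 for 5 hrs at 37 C; data scaled between 300 pM IL-6 and 125 nM JAK-inhibitor controls.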

[4] = biological target: Glucocorticoid receptor (Homo sapiens) (UniProt P04150); experiment: GR-GFP Redistribution (AID 450;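 active means compounds whose dose series gives a full or clear partial fitted curve of increased nuclear translocation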; further: potency means the concentration at half of the fitted maximal effect)
[5] = qHTS Assay for Identification of Small Molecule Agonists for Hypoxia Response Element Signaling Pathway (AID 914; active means well fitted activation curve with a large enough effect in the signal ratio, with a control signal flat, not every such curve was filed as active; the % refers to the signal ratio; further: potency means the concentration at half of the fitted maximal effect; on activation: % of control where 0% means no effect); conditions: ME-180 (cervical carcinoma) HRE-bla reporter, beta-lactamase ratio, CoCl2, 17 h; activation: hits give high values
Procedure, shortened: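 Compounds in a titration series were added to ME-180 reporter cells alongside an EC50 level of CoCl2. After 17 hours, beta-lactamase activity was read as the 460nm/530nm emission ratio of CCF4, giving AC50 values.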

Glucocorticoid receptor (Homo sapiens), sequence (P04150 whole entry, looked up): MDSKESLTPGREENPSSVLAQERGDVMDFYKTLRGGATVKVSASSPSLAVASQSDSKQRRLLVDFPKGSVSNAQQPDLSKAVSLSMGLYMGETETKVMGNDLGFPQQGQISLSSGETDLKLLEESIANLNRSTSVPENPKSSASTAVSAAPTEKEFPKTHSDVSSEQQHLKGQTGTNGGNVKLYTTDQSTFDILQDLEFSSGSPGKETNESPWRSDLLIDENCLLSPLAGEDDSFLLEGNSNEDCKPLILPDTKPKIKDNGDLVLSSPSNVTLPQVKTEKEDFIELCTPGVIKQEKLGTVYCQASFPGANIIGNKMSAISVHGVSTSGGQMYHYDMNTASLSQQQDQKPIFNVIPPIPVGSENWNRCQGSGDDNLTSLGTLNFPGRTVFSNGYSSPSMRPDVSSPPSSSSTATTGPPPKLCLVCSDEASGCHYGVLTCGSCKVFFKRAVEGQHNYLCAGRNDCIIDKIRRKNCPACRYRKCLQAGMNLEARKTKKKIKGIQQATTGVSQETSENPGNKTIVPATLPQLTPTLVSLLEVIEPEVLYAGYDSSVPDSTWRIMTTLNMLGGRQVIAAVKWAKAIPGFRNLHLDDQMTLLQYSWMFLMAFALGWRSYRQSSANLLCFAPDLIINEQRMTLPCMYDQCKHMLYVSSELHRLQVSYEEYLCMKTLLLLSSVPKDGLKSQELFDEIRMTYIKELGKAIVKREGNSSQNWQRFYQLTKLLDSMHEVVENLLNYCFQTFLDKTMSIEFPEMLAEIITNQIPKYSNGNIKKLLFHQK

| SMILES | activity change, negative = inhibition [1] | activity change, negative = inhibition [2] | activity, negative = inhibition [3] | Potency [4] | activation [5] | Potency [5] |
| --- | --- | --- | --- | --- | --- | --- |
| COC(=O)c1ccc(=O)n(Cc2ccc3c(c2)OCO3)c1 | -0.911% | 6.79% | -1.86% | > 20.6 µM | 26.1% | – |
| Cc1cc(Cl)ccc1OCC(=O)OC(C)C(=O)N(C)C (stereo not given) | 3.68% | 17.7% | -3.58% | > 20.6 µM | -0.0413% | – |
| COC(=O)C(NC(C)=O)(Nc1nc2c(s1)CCCC2)C(F)(F)F (stereo not given) | 1.18% | -2.64% | -8.22% | > 20.6 µM | -17% | – |
| CCN(CC)CCNc1ncnc2c1[nH]c1ccc(OC)cc12 | 7.05% | -11.4% | 3.82% | > 20.6 µM | 2.09% | – |
| COc1ccc2c(C)nc(Nc3nc(C)cc(C)n3)nc2c1 | -4.83% | -4.96% | 7.03% | > 20.6 µM | -6.59% | – |
| COc1ccccc1C1/C(=C(\O)c2ccc3c(c2)OCCO3)C(=O)C(=O)N1CCCN(C)C (stereo not given) | 8.19% | -5.11% | 4.48% | > 20.6 µM | -1.93% | – |
| CC(C)Oc1ccc(/C(O)=C2/C(=O)C(=O)N(CCN(C)C)C2c2ccco2)cc1 (stereo not given) | -1.52% | -2.83% | 8.49% | > 20.6 µM | -2.15% | – |
| COc1ccccc1NC(=O)Nc1nnc(C(C)C)s1 | -4.89% | 20.9% | -3.37% | > 20.6 µM | 10.4% | – |
| C=CCn1c(N)c(C(=O)OC(C)(C)C)c2nc3ccccc3nc21 | -16.9% | 3.64% | -6.1% | > 20.6 µM | – | 10 µM (active) |
| CSc1ccccc1NC(=O)c1c(Br)cnn1C | -8.39% | -10.8% | 1.88% | > 20.6 µM | 27.6% | – |
